Reference: the supplement of paper PMC11732987, “Enantioselective OTUD7B fragment discovery through chemoproteomics screening and high-throughput optimisation” (Communications Chemistry, 2025)

Tests used:
Experiment in all cases: log2 ratio of Biotin-Ahx-Ub-VS probe labelling (fragment/DMSO); higher = less target engagement (more negative = stronger competition), active = hit call of the paper (q ≤ 0.05, log2 ratio ≤ -1)
Settings in all cases: compound concentration: 200 uM; treatment time: 3 h
[1] = molecular target: USP34 (UniProt Q70CQ2)
Sequence of USP34 (Q70CQ2 whole entry, the tested form may be a part): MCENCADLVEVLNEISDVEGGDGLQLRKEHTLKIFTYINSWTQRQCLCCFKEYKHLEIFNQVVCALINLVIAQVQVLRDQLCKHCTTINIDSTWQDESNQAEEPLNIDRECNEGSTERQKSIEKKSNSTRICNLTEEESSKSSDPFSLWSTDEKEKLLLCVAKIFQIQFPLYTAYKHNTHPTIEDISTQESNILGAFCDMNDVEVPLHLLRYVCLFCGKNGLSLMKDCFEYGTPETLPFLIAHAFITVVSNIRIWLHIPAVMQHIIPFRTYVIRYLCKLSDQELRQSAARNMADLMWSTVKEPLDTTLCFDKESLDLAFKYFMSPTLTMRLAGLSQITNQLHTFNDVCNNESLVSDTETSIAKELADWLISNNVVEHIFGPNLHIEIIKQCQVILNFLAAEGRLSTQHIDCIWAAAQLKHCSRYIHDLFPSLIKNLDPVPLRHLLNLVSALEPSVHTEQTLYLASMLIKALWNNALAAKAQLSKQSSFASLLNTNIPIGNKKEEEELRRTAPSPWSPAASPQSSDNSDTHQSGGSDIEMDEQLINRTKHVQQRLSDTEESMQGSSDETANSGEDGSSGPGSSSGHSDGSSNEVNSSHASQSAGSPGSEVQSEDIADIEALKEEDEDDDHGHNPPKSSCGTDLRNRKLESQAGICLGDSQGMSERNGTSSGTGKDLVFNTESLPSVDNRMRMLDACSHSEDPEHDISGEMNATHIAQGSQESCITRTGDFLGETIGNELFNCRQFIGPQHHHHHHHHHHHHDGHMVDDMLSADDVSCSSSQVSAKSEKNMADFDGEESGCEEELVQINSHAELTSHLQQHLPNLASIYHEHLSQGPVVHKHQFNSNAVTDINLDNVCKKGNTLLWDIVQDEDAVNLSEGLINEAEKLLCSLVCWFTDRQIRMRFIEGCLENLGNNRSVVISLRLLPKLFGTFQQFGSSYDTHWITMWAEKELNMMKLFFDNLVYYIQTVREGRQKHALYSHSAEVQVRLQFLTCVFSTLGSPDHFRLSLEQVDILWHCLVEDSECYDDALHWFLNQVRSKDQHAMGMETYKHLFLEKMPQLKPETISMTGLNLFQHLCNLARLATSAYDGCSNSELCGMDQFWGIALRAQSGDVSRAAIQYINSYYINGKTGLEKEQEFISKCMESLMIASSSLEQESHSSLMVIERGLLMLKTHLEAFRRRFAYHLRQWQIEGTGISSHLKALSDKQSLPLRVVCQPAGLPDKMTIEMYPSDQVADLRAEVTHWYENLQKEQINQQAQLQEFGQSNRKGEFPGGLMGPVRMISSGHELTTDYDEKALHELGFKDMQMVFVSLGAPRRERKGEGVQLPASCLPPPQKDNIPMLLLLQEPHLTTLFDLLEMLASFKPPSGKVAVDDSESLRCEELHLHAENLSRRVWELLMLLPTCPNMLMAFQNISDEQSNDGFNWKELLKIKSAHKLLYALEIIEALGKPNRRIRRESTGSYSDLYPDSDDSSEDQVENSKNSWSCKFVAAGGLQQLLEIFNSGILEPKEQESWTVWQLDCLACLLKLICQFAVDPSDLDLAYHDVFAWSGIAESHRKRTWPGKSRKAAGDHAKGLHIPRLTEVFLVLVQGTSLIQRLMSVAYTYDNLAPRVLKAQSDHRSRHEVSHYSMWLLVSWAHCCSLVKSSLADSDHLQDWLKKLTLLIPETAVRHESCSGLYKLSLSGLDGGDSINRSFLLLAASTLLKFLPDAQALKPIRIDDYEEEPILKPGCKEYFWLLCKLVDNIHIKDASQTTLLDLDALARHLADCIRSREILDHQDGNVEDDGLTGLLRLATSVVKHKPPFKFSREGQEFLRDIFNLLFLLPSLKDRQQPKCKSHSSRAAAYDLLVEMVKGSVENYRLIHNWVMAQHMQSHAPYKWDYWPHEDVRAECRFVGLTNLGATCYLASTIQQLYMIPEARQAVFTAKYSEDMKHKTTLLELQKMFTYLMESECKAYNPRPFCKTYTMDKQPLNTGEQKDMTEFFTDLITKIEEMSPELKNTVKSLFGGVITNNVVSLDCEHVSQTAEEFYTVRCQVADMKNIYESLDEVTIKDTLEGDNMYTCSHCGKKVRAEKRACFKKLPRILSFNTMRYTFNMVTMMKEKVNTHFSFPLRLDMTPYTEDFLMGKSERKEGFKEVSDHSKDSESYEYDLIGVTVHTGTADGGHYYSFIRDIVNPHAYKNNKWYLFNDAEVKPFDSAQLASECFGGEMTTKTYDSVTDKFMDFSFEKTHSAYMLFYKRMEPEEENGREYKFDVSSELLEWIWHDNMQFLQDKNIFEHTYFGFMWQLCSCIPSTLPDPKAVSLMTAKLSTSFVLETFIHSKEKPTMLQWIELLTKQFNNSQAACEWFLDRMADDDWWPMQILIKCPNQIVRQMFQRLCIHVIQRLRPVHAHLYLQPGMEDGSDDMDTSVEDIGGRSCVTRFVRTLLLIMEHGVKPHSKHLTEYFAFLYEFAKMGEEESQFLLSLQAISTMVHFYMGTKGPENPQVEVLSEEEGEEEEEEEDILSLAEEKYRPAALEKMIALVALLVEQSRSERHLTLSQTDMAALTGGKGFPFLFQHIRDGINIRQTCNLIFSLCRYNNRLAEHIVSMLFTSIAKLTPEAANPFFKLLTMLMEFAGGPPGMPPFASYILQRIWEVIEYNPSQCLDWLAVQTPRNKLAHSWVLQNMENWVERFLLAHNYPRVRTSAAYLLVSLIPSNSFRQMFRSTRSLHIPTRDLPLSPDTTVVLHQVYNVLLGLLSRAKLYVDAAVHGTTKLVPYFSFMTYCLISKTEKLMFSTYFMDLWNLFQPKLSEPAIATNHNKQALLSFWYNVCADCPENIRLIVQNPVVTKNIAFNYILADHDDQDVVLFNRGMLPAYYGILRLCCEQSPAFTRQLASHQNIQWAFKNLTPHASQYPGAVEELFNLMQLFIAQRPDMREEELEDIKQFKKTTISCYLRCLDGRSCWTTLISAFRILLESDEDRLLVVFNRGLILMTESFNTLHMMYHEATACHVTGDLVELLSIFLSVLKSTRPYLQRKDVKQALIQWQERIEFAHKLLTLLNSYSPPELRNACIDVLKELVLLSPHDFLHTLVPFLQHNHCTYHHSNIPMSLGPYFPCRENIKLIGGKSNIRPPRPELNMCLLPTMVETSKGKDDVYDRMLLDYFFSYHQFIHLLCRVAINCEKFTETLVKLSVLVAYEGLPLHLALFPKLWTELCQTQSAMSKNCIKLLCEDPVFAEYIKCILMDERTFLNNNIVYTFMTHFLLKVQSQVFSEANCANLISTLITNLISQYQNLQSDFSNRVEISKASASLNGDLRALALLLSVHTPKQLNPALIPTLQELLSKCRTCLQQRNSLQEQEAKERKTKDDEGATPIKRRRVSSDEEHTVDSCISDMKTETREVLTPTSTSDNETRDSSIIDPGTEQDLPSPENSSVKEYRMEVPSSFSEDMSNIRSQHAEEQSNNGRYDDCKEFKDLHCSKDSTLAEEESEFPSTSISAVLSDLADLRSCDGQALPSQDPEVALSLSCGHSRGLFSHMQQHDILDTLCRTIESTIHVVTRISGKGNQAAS
Outline: (§1)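 The table lists average log2 ratios of fragment over vehicle, from an unpaired t-test on global-median-normalised Spectronaut label-free quantities. Proteins with ≥2 unique peptides were used. Samples were HEK293T lysate (495 µg) treated in triplicate with fragment at 200 µM or vehicle for 3 h, then with Biotin-Ahx-Ub-VS (0.5 µM final) for 1 h, with labelled DUBs NeutrAvidin-enriched and run by diaPASEF LC-MS/MS.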

[2] = molecular target: T1, USP36 (UniProt Q9P275)
T1 sequence (whole entry): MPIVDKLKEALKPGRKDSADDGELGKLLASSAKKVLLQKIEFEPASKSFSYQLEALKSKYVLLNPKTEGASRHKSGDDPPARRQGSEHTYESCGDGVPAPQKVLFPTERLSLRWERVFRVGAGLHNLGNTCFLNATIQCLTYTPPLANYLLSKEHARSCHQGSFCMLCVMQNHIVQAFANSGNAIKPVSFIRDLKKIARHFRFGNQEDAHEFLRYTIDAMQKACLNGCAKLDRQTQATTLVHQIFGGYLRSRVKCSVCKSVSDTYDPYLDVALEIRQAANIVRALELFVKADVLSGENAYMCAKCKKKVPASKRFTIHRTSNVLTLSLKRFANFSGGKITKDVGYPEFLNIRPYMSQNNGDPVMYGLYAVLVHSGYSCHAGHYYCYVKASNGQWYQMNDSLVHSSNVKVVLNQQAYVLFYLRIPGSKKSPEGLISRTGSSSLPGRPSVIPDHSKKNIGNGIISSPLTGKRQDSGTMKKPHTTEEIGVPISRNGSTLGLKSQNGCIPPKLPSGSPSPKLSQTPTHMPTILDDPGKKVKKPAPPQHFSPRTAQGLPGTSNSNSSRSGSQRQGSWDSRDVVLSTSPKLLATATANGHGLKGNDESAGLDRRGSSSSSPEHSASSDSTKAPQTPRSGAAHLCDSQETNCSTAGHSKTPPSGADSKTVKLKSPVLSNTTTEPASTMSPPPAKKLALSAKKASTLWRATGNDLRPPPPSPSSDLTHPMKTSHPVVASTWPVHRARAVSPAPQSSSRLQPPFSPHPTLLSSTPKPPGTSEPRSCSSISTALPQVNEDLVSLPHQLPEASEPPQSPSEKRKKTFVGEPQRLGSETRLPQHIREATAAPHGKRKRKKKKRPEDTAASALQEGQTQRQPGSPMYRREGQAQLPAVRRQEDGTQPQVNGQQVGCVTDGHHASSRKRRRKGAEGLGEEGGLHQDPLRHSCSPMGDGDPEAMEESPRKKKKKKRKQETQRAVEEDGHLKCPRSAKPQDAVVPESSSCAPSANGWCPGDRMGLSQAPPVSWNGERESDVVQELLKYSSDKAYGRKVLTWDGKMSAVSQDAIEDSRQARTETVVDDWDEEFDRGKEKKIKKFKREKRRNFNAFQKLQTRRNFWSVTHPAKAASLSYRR
Outline: as §1

[3] = molecular target: T2, USP38 (UniProt Q8NB14)
T2 sequence (whole entry): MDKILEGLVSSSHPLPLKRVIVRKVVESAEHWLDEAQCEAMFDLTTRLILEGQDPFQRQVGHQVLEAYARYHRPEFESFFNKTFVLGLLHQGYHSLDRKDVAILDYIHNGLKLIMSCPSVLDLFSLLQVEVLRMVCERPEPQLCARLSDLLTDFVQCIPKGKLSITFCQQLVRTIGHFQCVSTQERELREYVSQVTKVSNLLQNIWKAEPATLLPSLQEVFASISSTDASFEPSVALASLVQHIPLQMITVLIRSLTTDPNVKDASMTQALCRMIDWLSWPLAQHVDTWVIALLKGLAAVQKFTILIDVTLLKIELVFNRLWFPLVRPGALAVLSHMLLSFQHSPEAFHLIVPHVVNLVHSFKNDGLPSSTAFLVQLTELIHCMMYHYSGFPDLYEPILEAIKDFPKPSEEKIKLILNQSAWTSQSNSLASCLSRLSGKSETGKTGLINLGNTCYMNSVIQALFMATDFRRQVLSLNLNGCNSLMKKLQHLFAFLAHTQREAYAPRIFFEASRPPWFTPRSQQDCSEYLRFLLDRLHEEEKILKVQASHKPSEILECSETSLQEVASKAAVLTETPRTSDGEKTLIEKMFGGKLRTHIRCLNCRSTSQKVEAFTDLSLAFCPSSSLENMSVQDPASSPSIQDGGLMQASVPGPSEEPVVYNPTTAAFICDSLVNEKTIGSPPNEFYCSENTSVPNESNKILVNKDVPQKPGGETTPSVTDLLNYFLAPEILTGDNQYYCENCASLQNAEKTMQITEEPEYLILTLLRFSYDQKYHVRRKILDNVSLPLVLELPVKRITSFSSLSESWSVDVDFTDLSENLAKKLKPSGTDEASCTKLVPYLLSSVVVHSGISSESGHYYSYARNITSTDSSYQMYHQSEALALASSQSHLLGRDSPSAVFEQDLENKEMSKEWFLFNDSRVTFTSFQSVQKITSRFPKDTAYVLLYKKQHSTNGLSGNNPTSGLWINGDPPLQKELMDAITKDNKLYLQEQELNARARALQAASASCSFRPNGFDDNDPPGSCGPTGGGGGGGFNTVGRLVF
Outline: as §1

[4] = molecular target: T3, USP39 (UniProt Q53GS9)
T3 sequence (whole entry): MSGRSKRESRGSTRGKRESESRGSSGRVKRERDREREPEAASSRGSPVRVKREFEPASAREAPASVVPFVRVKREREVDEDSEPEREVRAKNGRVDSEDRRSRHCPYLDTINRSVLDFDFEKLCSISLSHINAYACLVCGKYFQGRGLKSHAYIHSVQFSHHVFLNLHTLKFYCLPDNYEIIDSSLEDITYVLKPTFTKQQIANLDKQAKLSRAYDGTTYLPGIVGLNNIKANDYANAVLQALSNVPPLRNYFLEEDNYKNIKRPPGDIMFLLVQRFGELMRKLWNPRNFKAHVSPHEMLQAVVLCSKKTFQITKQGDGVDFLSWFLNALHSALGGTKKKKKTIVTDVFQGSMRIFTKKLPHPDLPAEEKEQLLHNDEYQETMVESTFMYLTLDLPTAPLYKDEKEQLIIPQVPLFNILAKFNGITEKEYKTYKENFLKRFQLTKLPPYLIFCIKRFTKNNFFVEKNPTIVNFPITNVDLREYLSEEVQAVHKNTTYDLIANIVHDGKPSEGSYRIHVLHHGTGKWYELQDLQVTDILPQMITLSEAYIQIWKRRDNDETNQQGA
Outline: as §1

[5] = molecular target: T4, USP4 (UniProt Q13107)
T4 sequence (whole entry): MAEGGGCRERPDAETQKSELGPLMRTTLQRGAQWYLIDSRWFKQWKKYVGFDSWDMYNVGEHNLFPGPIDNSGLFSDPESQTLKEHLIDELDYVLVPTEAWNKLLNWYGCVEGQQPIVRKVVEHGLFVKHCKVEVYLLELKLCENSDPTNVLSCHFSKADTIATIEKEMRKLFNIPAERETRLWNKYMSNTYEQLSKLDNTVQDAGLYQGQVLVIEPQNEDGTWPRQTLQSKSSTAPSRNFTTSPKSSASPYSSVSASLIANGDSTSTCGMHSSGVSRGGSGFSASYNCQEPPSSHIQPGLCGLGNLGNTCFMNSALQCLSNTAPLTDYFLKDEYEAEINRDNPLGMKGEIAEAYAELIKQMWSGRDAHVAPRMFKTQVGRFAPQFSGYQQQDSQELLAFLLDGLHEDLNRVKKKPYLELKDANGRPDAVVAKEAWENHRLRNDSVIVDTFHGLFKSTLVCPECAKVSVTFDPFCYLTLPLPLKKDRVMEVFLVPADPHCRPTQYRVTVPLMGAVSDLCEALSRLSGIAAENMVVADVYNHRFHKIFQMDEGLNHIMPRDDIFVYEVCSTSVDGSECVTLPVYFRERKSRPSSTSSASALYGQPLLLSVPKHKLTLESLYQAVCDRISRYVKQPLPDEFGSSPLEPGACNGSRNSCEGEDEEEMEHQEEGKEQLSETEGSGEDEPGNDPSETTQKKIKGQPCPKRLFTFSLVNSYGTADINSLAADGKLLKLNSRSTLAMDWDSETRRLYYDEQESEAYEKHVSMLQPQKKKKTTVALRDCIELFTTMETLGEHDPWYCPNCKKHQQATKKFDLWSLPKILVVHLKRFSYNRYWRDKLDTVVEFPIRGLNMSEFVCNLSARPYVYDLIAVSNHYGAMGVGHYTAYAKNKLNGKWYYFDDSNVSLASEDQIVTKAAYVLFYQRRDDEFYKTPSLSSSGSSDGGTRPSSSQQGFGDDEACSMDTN
Outline: as §1

Measured: log2 ratio of Biotin-Ahx-Ub-VS probe labelling

O=C(CCl)Nc1ccc(N2CCCC2=O)cc1
inactive: [1] 0.0377 | [2] 0.2 | [3] 0.147 | [4] -0.106 | [5] 0.0532
